Measurements from PubChem BioAssay AID1794808 (University of Kansas High Throughput Screening Laboratory, 2022).
Screen size: about 210,000 compounds; about 520 (0.25%) were called active. The sample holds actives, similar compounds and a random draw of the others, so the mix is not that of the screen. Values without a mark were called inactive. Rule as the data show it: active = inhibition above about 50%; inactive = the rest.

System: Plasmodium falciparum apicoplast DNA polymerase (apPOL)
Assay: Pf-apPOL inhibitors, biochemical, fluorescence (AID 1794808)
Details: Recombinant Pf-apPOL, molecular beacon fluorescence, 1.5 h; at 10 µM; active compounds read high

SMILES	inhibition
Cc1ccsc1/C=C(\C(=O)NCc1cccnc1)S(=O)(=O)c1ccccc1	2.5%
O=C(NCC1COC2(CCCC2)O1)c1ccccc1[N+](=O)[O-] (stereo not given)	-1.9%
COc1cc(Cl)c(NC(=O)C2CCCN(c3nccc(C)n3)C2)c(OC)c1 (stereo not given)	2.3%
O=C(NCCC1=CCCCC1)C(=O)NCC(c1ccc2c(c1)OCO2)N1CCOCC1 (stereo not given)	-1.8%
CCn1ccc(C(=O)N2CCCC2c2cccc(F)c2)n1 (stereo not given)	-3.5%
O=C(CSc1nnc(NC(=O)c2ccc(Cl)c(Cl)c2)s1)NCc1ccco1	0.7%
O=C1CN(C(=O)c2c(F)cccc2F)C(c2ccccc2)c2cc(F)ccc2N1 (stereo not given)	-3.5%
COC(=O)c1cc(Nc2cc(F)ccc2F)c2ccccc2n1	-1.7%
CCN(CC)C(=O)C1CCCN(Cc2ccccc2OC)C1 (stereo not given)	-2.5%
COCC(=O)N1CCCCC1c1nncn1CC1CC1 (stereo not given)	3.4%
O=C(NCCc1ccccc1)C1CCN(S(=O)(=O)c2ccc(Br)cc2)CC1	98.3% (active)
COc1cccc(/C=c2\sc3nc(=O)c(C)nn3c2=O)c1	1.4%
O=C1CCCC2=C1C(c1ccccn1)C1=C(CCCC1=O)O2	-0.8%
COc1ccc(C(C)=C2SC(=S)N(CCC(=O)O)C2=O)cc1	3.2%
Cc1ccc(C)c(OCC(=O)Nc2ccccc2C(N)=O)c1	4.8%
O=C(CCCn1cccc1)Nc1nc(-c2ccco2)cs1	0.6%
O=C(NCCc1ccccc1)C1CCN(S(=O)(=O)c2ccc(Br)s2)CC1	-9%
Cc1cc(C)c(S(=O)(=O)N2CCC(c3noc(-c4ccc(F)cc4)n3)CC2)c(C)c1	-5.5%
Cc1ccc(C(=O)N2CCC(CCOc3ccc(F)cc3)CC2)s1	4.5%
COc1ccc(C2=NOC(C(=O)NCCc3ccccc3)C2)cc1OC (stereo not given)	-10.3%
Cc1cc(NC(=O)N2CC3CCCN3c3ccccc32)ccc1Br (stereo not given)	0.1%
COc1ccc(NC(=O)CCC2CCN(c3cc(NC4CC4)ncn3)CC2)cc1	0.2%
Nc1ccc2nc(SCC(=O)NC3CC3)sc2c1	6.4%
COc1ccc(/C=C2\N=C(c3cc(OC)c(OC)c(OC)c3)OC2=O)cc1	-0.6%

SMILES	inhibition
Cc1ccc(F)c(NC(=O)CCc2ccccc2)c1	-10.7%
COc1ccc2nc(SC)[nH]c2c1	-6.5%
CC(C)(C)c1ccc(CC(=O)c2ccc(O)cc2O)cc1	-3.9%
Cc1nc(-c2ccncc2)nc2c1CC(=O)N2C1CCCC1	-7.5%
CCn1c(C2CCN(S(=O)(=O)c3cc(OC)ccc3OC)C2)nc2cccnc21 (stereo not given)	-5.5%
CCCCOc1ccc(S(=O)(=O)N2CCSC2c2ccccc2)cc1 (stereo not given)	-1.1%
O=C(Nc1ccccc1[N+](=O)[O-])c1[nH]ncc1[N+](=O)[O-]	-24.6%
CC(=O)N1CCc2ccccc2C1C(=O)NCc1ccc(C)cc1 (stereo not given)	-0.9%
Cc1ccccc1-n1nc2c(c1NC(=O)c1c(F)cccc1Cl)CS(=O)(=O)C2	-3.3%
O=C(Cc1ccsc1)N1CCn2cnnc2C1	0.2%
O=C(NC1CCCCC1)c1ccccc1NC(=O)C1COc2ccccc2O1 (stereo not given)	-3.8%
O=C(NCCCNc1ccc([N+](=O)[O-])cc1Cl)c1ccccc1Br	4.9%
O=C(NCC1CN(c2ccc3c(c2)OCO3)C(=O)O1)c1ccco1 (stereo not given)	-9.6%
O=C(CCCc1ccccc1)Nc1cccc(Cl)c1	-10.9%
O=C(Nc1ncc(Cc2cccc(C(F)(F)F)c2)s1)c1ccc(-n2cnnn2)cc1	-2.3%
COc1cc(OC)c(OC)cc1CN1CCCC1c1cc(C)on1 (stereo not given)	3.3%
N#CC(C#N)=C1SCN(c2cccc(Cl)c2)CS1	66.2% (active)
CC(C)c1nnc(NC(=O)CCCOc2ccc(Cl)cc2)s1	4.4%
C=CCNC(=O)CCSc1ccc(Cl)cc1	0.6%
CC(C)(C)C(=O)Oc1ccc(C=Cc2ccccn2)cc1	-22%
Cc1cccc(CN2CCCn3nc(C(=O)Nc4ccccc4C)cc3C2=O)c1	-2.2%
O=[N+]([O-])c1ccc(C2SCCN2S(=O)(=O)c2ccccc2)cc1 (stereo not given)	-2.9%
COc1ccc(CCNC(=O)C2c3ccccc3C(=O)N2Cc2ccc(C)cc2)cc1OC (stereo not given)	-9.1%
COc1ccccc1OCCNC(=O)CSc1ccc(C(F)(F)F)cc1[N+](=O)[O-]	-0.4%

SMILES	inhibition
COc1cccc(NC(=O)c2cncc(-c3ccc(F)cc3)c2)c1	1.8%
Cc1cccc(NS(=O)(=O)c2c(C)n[nH]c2C)c1C	-1.5%
CC(C)CNS(=O)(=O)c1ccc2nc(NC(=O)c3ccco3)sc2c1	45.1%
Nc1cc2c(cc1[N+](=O)[O-])OCCOCCOc1ccc([N+](=O)[O-])cc1OCCOCCO2	-0.2%
COc1ccccc1C(=O)Oc1ccc2c(c1)OC(=Cc1cccc(OC)c1OC)C2=O	-1.8%
CCN(Cc1cc(-c2ccc(C)cc2C)on1)C(=O)c1cccs1	3.3%
Cc1ccc(-n2cc(C(=O)Nc3ccc4c(c3)OCCO4)c3ccccc3c2=O)cc1C	-2.6%
Cc1ccc2c(c1)C(=O)C(=O)S2	53.9% (active)
O=C(NCc1cccc(F)c1)C1CCc2sc(C(=O)N3CCCC3)cc2C1 (stereo not given)	-2.5%
Cc1cccc(S(=O)(=O)N2CCSC2c2ccccc2)c1 (stereo not given)	95.2% (active)
O=C(Nc1ccc(Br)cn1)c1ccc([N+](=O)[O-])cc1Cl	81.8% (active)
C(=Nc1ccccc1-n1cccc1)c1cnc(-c2ccccc2)[nH]1	-2.2%
CC1CCCCC1NS(=O)(=O)c1cc(C(=O)Nc2ccc(F)c(F)c2)ccc1F (stereo not given)	37.3%
O=C(CS(=O)(=O)CC(=O)c1ccccc1)c1ccccc1	-2.4%
CCN1CCCC1CNC(=O)c1cn(C)c(=O)c2cc(OC)c(OC)cc12 (stereo not given)	4.5%
CC(=O)Nc1ccc(-c2ccc(NC(C)=O)c(Cl)c2)cc1Cl	6.6%
COc1ccc(/C=C2/C(=O)N(c3ccccc3)N=C2C)c(OC)c1	2.6%
COc1ccc(NCN2C(=O)c3cc(Cl)c(Cl)cc3C2=O)cc1	7.8%
COc1ccc(-c2cn3c4c(=O)n(C)c(=O)n(C)c4nc3n2CCO)cc1	-0.7%
O=C(c1ccc([N+](=O)[O-])cc1)N1CCN(c2cccc(Cl)c2)CC1	-2.7%
Cc1cccc(NC(=O)c2cc3c(CO)cnc(C)c3oc2=Nc2ccc3c(c2)OCO3)c1	-0.2%
COc1cc(NC(=O)c2cccc([N+](=O)[O-])c2)c(OC)cc1NC(=O)c1ccccc1	-2.7%
O=C(NC1CC1)c1cccc(OCC2CCCN(C(=O)C3CCCCC3)C2)c1 (stereo not given)	-3.3%
O=C(c1ccoc1)N1CCCCC1CCN1CCOCC1 (stereo not given)	-2%

SMILES	inhibition
O=Cc1ccc(OCc2cccc(F)c2)c(Cl)c1	1.2%
COc1ccc(CNC(=O)c2cncc(OC)c2)cc1	0.2%
Cc1cc(C)n(-c2ccc(C(=O)NC3CCCC3)cn2)n1	2%
CC(C)N1CCN(C(=O)c2csc(N3CCN(c4ccccc4)CC3)n2)CC1	-6.1%
O=C1CC2(CCN(C(=O)C=Cc3ccccc3)CC2)Oc2ccccc21	-17.9%
Cc1ccc2c(c1)C(=O)CC(c1cc(Br)cc3c1OCOC3)O2 (stereo not given)	-13.6%
Cc1cc(C)nc(Nc2nc(CC(=O)Nc3nc(-c4ccco4)cs3)cs2)n1	69.6% (active)
Cc1ccc2c(c1)N(Cc1nc(-c3ccc(C)c(C)c3)no1)C(=O)CO2	-2.1%
COc1ccc(NS(=O)(=O)c2c(C)cc(C)cc2C)c([N+](=O)[O-])c1	-4%
Cc1nc(C(=O)NCc2ccc(C(F)(F)F)cc2)c(C)o1	-4.9%
CCOC(=O)N1CCc2nn(CC(=O)NC(C)CCc3ccccc3)c(=O)cc2C1 (stereo not given)	-4.2%
Cc1nccn1Cc1nc(-c2ccc(F)c(Br)c2)no1	-2.5%
O=C1CC(NCc2ccc3c(c2)OCO3)C(=O)N1c1ccc(OC(F)(F)F)cc1 (stereo not given)	0.2%
Cc1ccc(C2CC(c3ccccc3)Nc3nnnn32)cc1 (stereo not given)	-7%
CC(C)(C)NC(=O)N1CCC(CNC(=O)C(=O)Nc2cc(F)ccc2F)CC1	-4.8%
Cc1c(Cl)ccc(NC(=O)C2CCCN2S(=O)(=O)c2ccccc2)c1Cl (stereo not given)	-7.1%
O=C(Nc1nnc(CSCc2ccccc2)s1)c1ccc(F)cc1	-1.1%
CC1C(=O)N(c2cccc(F)c2)CCN1C(=O)c1ccc(Cl)cc1 (stereo not given)	-2.7%
COCCNC(=O)NCCCc1ccc(N(C)C)cc1	-1.5%
CCCCOc1ccccc1/C=c1\sc2ncnn2c1=O	10.1%
Cc1ccc2nc3c(nc2c1)C(=O)c1ccccc1C3=O	-3.7%
O=C(C=Cc1ccco1)NCC1COC2(CCCCC2)O1 (stereo not given)	-8.3%
COc1ccc(C(=O)N2CCN(c3nc(C(C)C)c4c(c3C#N)CC(C)(C)OC4)CC2)cc1	-3.4%
